# A selection: hits, their analogues and other compounds. The true share with any hit is near 4.1%.
# BoNT A protease – BoNT A light chain protease inhibition; multiplex microsphere protease substrate cleavage, flow cytometry; inhibition, % at 10 µM; actives 0.17% (n = 360,000); AID 588499; also: plate controls were buffer without enzyme for full effect and enzyme alone for no effect
# BoNT-F LC inh – BoNT F light chain protease inhibition; actives 0.22% (n = 360,000); Multiplex microsphere protease cleavage assay, flow cytometry; inhibition, % at 10 µM; AID 588497; in the data active = inhibition above about 35%, passing the limit was not always enough; inconclusive = no clear call, values can overlap the other calls; also: plate controls were buffer without enzyme for full effect and enzyme alone for no effect
# Bead autofluor – flagged as autofluorescent in microsphere protease counterscreen; compound autofluorescence counterscreen, microsphere flow cytometry; stronger effect = higher value; fluorescence intensity (concentration not given with the values); actives 3.1% (n = 360,000); AID 624483; in the data active = fluorescence intensity above about 16000; inconclusive = no clear call, values can overlap the other calls
# DUSP3 inh – inhibitors of human VHR1 phosphatase (DUSP3) | inhibition, % at 13.3 µM | recombinant VHR phosphatase, pNPP absorbance | actives 0.52% (n = 290,000) | P51452; in the data active = inhibition above about 50%
# Anthrax LF inh2 – blocks Bacillus anthracis lethal factor protease. multiplex microsphere protease cleavage assay, LF. actives 0.12% (n = 360,000). P15917. inhibition, % at 10 µM; also: plate controls were buffer without enzyme for full effect and enzyme alone for no effect
# Target sequence (P15917 whole entry, looked up): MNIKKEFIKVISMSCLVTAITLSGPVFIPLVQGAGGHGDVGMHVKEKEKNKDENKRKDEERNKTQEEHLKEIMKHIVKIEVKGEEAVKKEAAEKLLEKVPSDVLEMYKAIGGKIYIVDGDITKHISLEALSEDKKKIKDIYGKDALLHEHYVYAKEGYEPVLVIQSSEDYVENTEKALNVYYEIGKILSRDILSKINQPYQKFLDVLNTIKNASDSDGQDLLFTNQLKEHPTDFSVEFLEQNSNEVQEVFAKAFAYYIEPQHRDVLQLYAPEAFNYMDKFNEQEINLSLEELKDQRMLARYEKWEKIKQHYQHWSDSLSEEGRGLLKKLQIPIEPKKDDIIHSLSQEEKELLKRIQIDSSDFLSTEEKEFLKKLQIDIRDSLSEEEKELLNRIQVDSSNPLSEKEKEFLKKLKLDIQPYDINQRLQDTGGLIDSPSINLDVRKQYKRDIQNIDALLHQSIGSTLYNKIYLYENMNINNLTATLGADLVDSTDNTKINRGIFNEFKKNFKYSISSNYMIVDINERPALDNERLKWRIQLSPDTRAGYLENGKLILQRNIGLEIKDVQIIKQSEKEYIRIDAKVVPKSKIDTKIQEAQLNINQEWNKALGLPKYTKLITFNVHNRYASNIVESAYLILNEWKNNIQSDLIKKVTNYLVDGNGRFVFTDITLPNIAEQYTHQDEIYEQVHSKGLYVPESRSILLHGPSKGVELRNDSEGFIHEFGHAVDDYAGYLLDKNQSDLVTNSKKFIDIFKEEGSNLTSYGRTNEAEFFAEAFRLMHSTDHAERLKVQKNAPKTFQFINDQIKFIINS
# MazF activator – MazEF (E. coli) toxin RNase activation; activation, % at 20 µM; FAM/BHQ RNA-DNA oligo cleavage fluorescence, 5 h; actives 0.32% (n = 350,000); in the data active = activation above about 50%
# * = called active by the depositor; ? = inconclusive; nt = no result given; + = active, no number. Rule as the data show it, unless noted: active = inhibition above about 30%; inconclusive = no clear call, values can overlap the other calls; inactive = below that.
SMILES,BoNT A protease,BoNT-F LC inh,Bead autofluor,DUSP3 inh,Anthrax LF inh2,MazF activator
COc1cc(F)ccc1S(=O)(=O)NCc1cccnc1,2,16,3961,14,2,-10
CCC(Cc1ccccc1)NC(=O)c1cc(S(=O)(=O)N2CCCCC2)c[nH]1 (stereo not drawn),0,0,5817,10,-8,11
O=P(Cc1cccc2ccccc12)(c1ccccc1)c1ccccc1,0,0,2831,nt,-1,0
COCCOC(=O)C1=C(C)N=C2SCCC(=O)N2C1c1ccc(C(=O)OC)cc1 (stereo not drawn),0,-10,3273,0,1,6
Cc1cc2nc(C)n(CCCN)c2cc1C,2,7,22118*,51*,3,1
COc1ccc(-c2csc(-c3cc4ccccc4oc3=N)n2)cc1,39*,4,2740,-5,16,5
O=C(O)c1ccc(-c2ccc(OS(=O)(=O)c3ccccc3F)cc2)cc1,-1,8,5387,-16,-2,1
c1ccc2c(CN3CCCCCCC3)c[nH]c2c1,-2,-5,17395*,37,-3,1
Cc1c(NC(=O)C(C)OC(=O)c2ccc([N+](=O)[O-])cc2Cl)c(=O)n(-c2ccccc2)n1C (stereo not drawn),2,14,6223,nt,-2,8
CC(=NNC(=S)SCc1ccccc1)c1ccccn1,42*,83*,3593,nt,57*,1
Cn1ncc([N+](=O)[O-])c1C(=O)Nc1ccn(Cc2ccccc2F)n1,-3,-2,24402*,30,-4,-6
CC1(C(=O)NC2CCCCCCC2)CCC(=O)N1Cc1cccs1 (stereo not drawn),0,2,16346*,-8,-2,-1
Cc1ccc(NS(=O)(=O)c2ccc(N3C(=O)CCC3=O)cc2)cc1,7,10,18928*,25,-18,6
C=CCSc1ncccc1C(=O)NCc1ccccc1,3,3,21460*,14,-3,1
CCCCN1C(=O)C(C2c3ccccc3C(=O)N2Cc2ccccc2)C(=O)NC1=S (stereo not drawn),1,4,21741*,11,-1,5
O=c1c2cc(Br)ccc2nc(-c2ccc(Cl)cc2)n1O,4,11,3393,52*,-5,1
O=C1/C(=C/c2ccc([N+](=O)[O-])cc2)C=C(c2ccccc2)N1c1ccc(O)cc1,1,-4,22121*,13,-14,15
COC(=O)c1cnn(-c2ccc(F)cc2F)c1/C=N/NC(=S)NC(C)(C)C,-4,?,3848,18,52*,6
CCN(C(=O)COc1cc(=O)n(CC)c2ccccc12)c1cccc(Cl)c1,-1,-2,20694*,10,-2,-7
COc1cccc(C(=O)NNC(=O)c2cccnc2)c1,-1,4,5412,60*,1,3
CC(C)C(c1nnnn1C(C)(C)C)N1CCC(Cc2ccccc2)CC1 (stereo not drawn),?,?,18261*,-3,?,-21
Nn1c(-c2ccc(F)cc2)nc2ccccc2c1=O,-2,1,3604,-5,1,-4
Cc1cc(C)cc(NC(=S)N=Nc2c(O)n(C)c3ccc(S(=O)(=O)N4CCOCC4)cc23)c1,37*,4,1933,18,15,4
CCCCNC(=O)C(=O)Nc1ccc2c(c1)N(S(=O)(=O)c1cccs1)CCC2,0,-3,3868,nt,0,0
C(=C\c1ccccc1)/CN1CCN(C(CCc2ccccc2)c2nnnn2C2CCCC2)CC1 (stereo not drawn),-1,-12,6558,nt,-3,nt
SMILES,BoNT A protease,BoNT-F LC inh,Bead autofluor,DUSP3 inh,Anthrax LF inh2,MazF activator
O=C(CSc1ncnc2nc[nH]c12)NCCc1ccccc1,-1,4,3124,6,-7,6
COc1ccc(NC(=O)c2oc3ccccc3c2NC(=O)C2CC2)c(OC)c1,9,10,5321,-4,10,-1
CCOC(=O)c1cc(NC(=O)C2C3CCC(O3)C2C(=O)O)cc(C(=O)OCC)c1 (stereo not drawn),-1,0,23079*,25,2,-4
Cc1ccc(S(=O)(=O)N2CCN(C)CC2)c2nsnc12,0,3,5190,28,-1,12
CCCCCCOC(=O)C(C#N)c1nc2ccccc2nc1N1CCN(C)CC1 (stereo not drawn),4,2,8819,3,25,9
O=c1c2ccccc2c(C=Nc2ccc(O)cc2)c(O)n1Cc1ccccc1,0,-2,4713,-16,-3,+
CN1OC[C@@H]2CN(C(=O)CCc3ccccc3)[C@H](c3ccc(N4CCCCC4)cc3)C[C@@H]21,-1,1,6156,nt,0,nt
CSc1nnc(N2C(=O)C(O)=C(C(=O)c3ccco3)C2c2ccccc2)s1 (stereo not drawn),2,3,4601,-4,2,54*
Cc1ccc2nc3c(cc(C(N)=S)c(=N)n3CCCOC(C)C)c(=O)n2c1,45*,-9,13411,24,13,21
Cc1ccc(NC(=S)N=Nc2c(O)n(C)c3ccc(S(=O)(=O)N4CCOCC4)cc23)cc1,12,-5,2479,16,5,2
Cc1cc(C)c(C#N)c(Sc2nc(C)c([N+](=O)[O-])c(C)c2C#N)n1,-1,-17,4777,nt,-8,nt
CC1(C(=O)NS(=O)(=O)Cc2cccc(Cl)c2)CCN1C(=O)CCc1cccs1 (stereo not drawn),0,4,4068,nt,-5,nt
CCCCc1ccc(NC(=O)COC(=O)c2ccc3ncsc3c2)cc1,0,-4,3673,nt,-2,-5
COc1nc(Nc2ccc(O)cc2)nc(OC(C(F)(F)F)C(F)(F)F)n1,-1,-7,16552*,13,-5,4
O=C(Nc1ccc(CN2CCOCC2)cc1)c1cccs1,1,2,22111*,13,-3,-2
Cn1c(SCC(=O)c2ccc(F)cc2)nnc1-c1cnccn1,4,7,18205*,-27,-15,7
CNC(=O)CSCc1c(F)cccc1Cl,-1,-1,6446,0,0,8
CCCCNC1c2ccccc2C(=O)N1Cc1ccccc1 (stereo not drawn),1,21,3399,16,24,6
COc1ccc(/C=C/C(=O)N(C(C)C)C(C)C)cc1Br,0,-8,11098,-8,-6,4
CC1(C(=O)NS(=O)(=O)C2CC2)CCN(C(=O)CSc2ccccc2)C1 (stereo not drawn),0,0,3772,nt,-6,nt
O=C(Nc1ccccc1C(F)(F)F)c1cc(S(=O)(=O)N2CCC3(CC2)OCCO3)ccc1F,-1,-1,23758*,15,-1,-1
COc1ccc(NC(=O)c2cc(C3CCCCN3C(=O)C3CCCCC3)on2)c(C)c1 (stereo not drawn),0,-4,3415,nt,6,nt
